Source: PubChem
IEC-6 cytotox – IEC-6 cytotoxicity, counter-screen for KLF5 inhibitors; luminescence viability; inhibition, % at 5 µM; hit rate 0.78% among 290,000; AID 1825; in the data active means inhibition above about 22%;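 further: 0% = plate median of test compound wells and 100% = cytotoxic reference compound wells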
Ba/F3 V617F tox – reduce viability of Ba/F3 cells dependent on JAK2V617F. Ba/F3 EpoR-JAK2V617F viability, ATP luminescence. inhibition, % at 5.6 µM. hit rate 1.1% among 220,000;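 active means inhibition above the campaign mean plus 3 SD over all tested compounds, cut at about 24% in these data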;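 further: cytokine-independent growth of Ba/F3 cells driven by EpoR plus mutant JAK2; 0% = DMSO-treated cells and 100% = JAK inhibitor I control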
APP 5UTR inh – APP translation inhibition. SH-SY5Y APP 5'UTR-luciferase reporter, luminescence. hit rate 0.82% among 190,000. inhibition, % at 2 µM;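 active means inhibition above a set limit, derived from the sample mean plus 3 SD, cut at about 45% in these data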
aSyn UTR inh – 5' untranslated region of α-synuclein, MLPCN primary screen | alpha-synuclein 5'UTR reporter, inhibitor activity | inhibition, % (tested at 7.5 µM) | hit rate 0.82% among 300,000 | AID 1813; in the data active means inhibition above about 60%;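 further: H4 neuroglioblastoma cells stably carrying SNCA 5'UTR luciferase fusion; 0% = DMSO wells and 100% = positive control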
KLF5 inhibitor – kruppel-like factor 5 inhibition; AID 1700; hit rate 0.23% among 290,000; inhibition, % at 5 µM; DLD-1 KLF5 promoter-luciferase reporter, luminescence;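 active means inhibition above a per-plate limit of that plate's mean compound inhibition plus 3 SD, cut at about 60% in these data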;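 further: 0% = DMSO wells and 100% = LY294002 at 200 µM; higher means less KLF5 promoter-driven luciferase light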
BaF3 tox – counter-screen for JAK2V617F inhibitors: parental Ba/F3 viability inhibitors; CellTiter-Glo ATP luminescence; inhibition, % at 5.6 µM; hit rate 1.1% among 220,000; AID 1486;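 active means inhibition above a per-campaign cutoff, the mean inhibition of all tested compounds plus 3 SD, cut at about 27% in these data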;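 further: 0% = DMSO wells and 100% = JAK Inhibitor I control wells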
* marks the source's active call; other numbers are inactive results; / = no result shown. An excerpt weighted towards active compounds, which were near 2.2% of everything screened.

SMILES	IEC-6 cytotox	Ba/F3 V617F tox	APP 5UTR inh	aSyn UTR inh	KLF5 inhibitor	BaF3 tox
N/C(=N/O)c1ccccc1N1CCC(Cc2ccccc2)CC1	-7.9	71.7*	-44.8	10.2	-5.0	68.7*
CCn1ncc(Br)c1C(=O)Nc1ccc(-c2ccno2)cc1	-3.0	/	/	-26.4	-8.5	/
CC(CNC(=O)CCn1ccc2cc(S(=O)(=O)N3CCCC3)ccc21)c1ccccc1 (configuration not stated)	-6.2	/	/	-1.0	-25.0	/
Oc1ccc(CN2CCN(Cc3ccccc3)CC2)c2cccnc12	5.5	-2.2	-11.6	-10.0	11.7	1.7
CCCCn1c(N)c(N(CCC(C)C)C(=O)c2ccc3c(c2)OCCO3)c(=O)[nH]c1=O	/	/	/	12.5	/	/
Cc1ccc(NC(=O)c2ccc3c(c2)CCN3S(C)(=O)=O)c(C)c1	7.9	/	/	-32.2	-48.2	/
Cc1cc(C)c(O)c(-c2n[nH]c3c2C(c2cccc(O)c2)N(Cc2ccco2)C3=O)c1 (configuration not stated)	3.5	0.4	/	12.3	6.6	-1.4
C=CCNC(=S)N(CC)c1cccc2ccccc12	6.9	34.3*	-3.6	-7.4	-17.0	35.6*
O=C(Nc1ccc(F)cc1F)c1cccc(C(=O)Nc2ccc(F)cc2F)n1	-3.2	/	/	86.7*	14.8	/
CCOc1cc(/C=N/N=C(N)N)ccc1OCc1ccc(Cl)cc1	8.9	3.5	26.6	-32.2	-5.0	3.6
Cc1cc(C(=O)COc2ccccc2C(N)=O)c(C)n1CC1CCCO1 (configuration not stated)	15.3	45.1*	-22.1	-35.0	-36.0	62.1*
COc1cccc(N2CCN(C(=O)c3[nH]c(C)c(C(C)=O)c3C)CC2)c1	16.5	20.9	29.2	-2.2	41.0	35.2*
NC(=O)N/N=C\c1cc(Br)ccc1O	2.3	-4.2	-2.8	17.5	-2.8	3.0
CN(C)CCCN(C(=O)CCc1ccccc1)c1nc2ccc(Cl)cc2s1	3.2	-0.1	9.6	109.5*	-15.8	6.5
Cc1ccc(C(C)C)c(OCC(=O)NN=C2CCCCCCC2)c1	0.4	-1.5	85.5*	16.2	-39.0	3.1
O=C(NC(Nc1ncc(S(=O)(=O)c2ccc([N+](=O)[O-])cc2)s1)(C(F)(F)F)C(F)(F)F)c1ccc(Cl)cc1	-4.3	0.1	-11.6	72.8*	10.8	3.7
Cc1cc(NC2CCCCC2)nc2ccccc12	18.7	6.2	-4.3	-42.6	-33.5	6.4
CCC(=O)NC(c1ccco1)c1cc(Cl)c2cccnc2c1O (configuration not stated)	-5.0	-0.1	-4.0	99.8*	12.7	9.0
CC1(C)N=C(N)N=C(N)N1c1ccc(F)cc1F	2.9	28.8*	-16.6	10.5	11.2	36.1*
Cc1c(NC(=O)CSc2nncn2-c2ccccc2)c(=O)n(-c2ccccc2)n1C	/	/	/	-0.4	/	/
O=C(Nc1ccc(OC(F)F)cc1)c1ncc(Cl)c(Cl)c1Cl	10.1	-1.8	2.4	-54.3	23.3	0.4
CC(=O)c1cn(CC(=O)Nc2c(C)cccc2C)c2ccccc12	6.3	33.2*	13.2	8.3	2.6	42.9*
CC(C)CN(CC(C)C)C(=S)Nc1ccc(Cl)cc1	-1.3	33.2*	4.2	-6.5	9.8	42.6*
Nc1ccc(S(=O)(=O)N2CCOCCOCCOCCOCCOCC2)cc1	-2.6	/	/	24.8	-34.1	/
CCC(C)(C)n1nnnc1CN1CCC(c2nc3ccc(C)cc3[nH]2)CC1	10.8	-3.6	-1.2	21.8	-44.3	2.5
SMILES	IEC-6 cytotox	Ba/F3 V617F tox	APP 5UTR inh	aSyn UTR inh	KLF5 inhibitor	BaF3 tox
COc1ccc(N(C(=O)CCl)C(C(=O)NCCc2ccccc2)c2cccs2)cc1 (configuration not stated)	41.2*	102.0*	16.1	-15.7	6.1	29.9*
Oc1ccc(CNc2ccc(F)cc2)c2cccnc12	-2.9	1.6	3.5	75.6*	-26.8	3.8
[O-][n+]1ccccc1SCc1ccccc1	/	/	/	2.4	/	/
COc1ccc(NC(=O)c2cc([N+](=O)[O-])ccc2O)cc1	11.2	14.7	12.4	85.1*	84.4*	18.1
C#CC[N+]1(CC#Cc2ccc(C)cc2)CCCCC1	-2.9	69.4*	0.9	-4.0	-28.8	66.0*
Clc1ccc(CN2C3=NCCN3c3ccccc32)cc1	-2.2	-0.4	10.1	19.3	-6.8	62.3*
COc1ccc(N2CC(O)(c3ccc(C)cc3)[N+]3=C2CCCC3)cc1 (configuration not stated)	5.1	44.8*	7.8	-8.5	-16.0	49.5*
CCOc1ccc(/C=C2\SC(=S)N(CC(=O)Nc3ccccn3)C2=O)cc1	-1.9	/	/	-17.8	-28.9	/
